Source: PubChem BioAssay

These molecules were tested on XIP peptide (Xip251-270) (assay: compounds binding XIP fragment 251-270 – biochemical, small-molecule microarray, fluorescence 635/667 nm, 0.5 µg/mL protein, primary screen (AID 1183)). Details: fluorescence 635 nm, higher = more signal.
Molecule COCCOC(=O)N1C(=O)[C@@]2(c3cc(C#CC4=CCCCC4)ccc31)[C@H](C(=O)NC[C@H](O)c1ccccc1)[C@H]1C(=O)O[C@H](c3ccccc3)[C@H](c3ccccc3)N1[C@@H]2c1ccc(OCCO)cc1 has a composite z-score of 0.612. Work on CCC#CCN(Cc1ccccc1Br)[C@H](/C=C/c1ccccc1)[C@@H](O)Cc1ccccc1 yielded a composite z-score of -0.613. C=C(CCCC)/C(=C/C[C@@H](OC(=O)c1ccncc1)c1cccc(OCCO)c1)c1cc(C(=O)OC)ccc1OC showed a composite z-score of 0.74. Work on NC(=O)NCC#Cc1ccc2c(c1)[C@]1(C(=O)N2)[C@H](c2ccccc2OCCO)N2[C@H](c3ccccc3)[C@H](c3ccccc3)OC(=O)[C@H]2[C@@H]1C(=O)N1CCN(c2ncccn2)CC1 yielded a composite z-score of 0.763. O=C1OCC=C[C@H]2OC34C=CCN(Cc5ccccc5)C(=O)[C@H]3N(CCO)C(=O)[C@@H]4[C@@H]12 (stereo partly specified) gave a composite z-score of 0.666. Cc1ccc(S[C@]2(C(=O)NC(C)C)CC(=O)N(Cc3cc(C(F)(F)F)cc(C(F)(F)F)c3)[C@@H]2c2ccc(CO)cc2I)cc1 showed a composite z-score of 0.667. In the case of COc1ccc(C(=O)Nc2ccc(CN3C(=O)[C@]4(O[C@H](CCn5cc(CCO)nn5)[C@@H]([Si](C)(C)c5ccc(OC)cc5)[C@@H]4C)c4ccccc43)cc2)cc1, the composite z-score is reported as 0.621. COC(=O)[C@@]1(Cc2ccccc2)[C@H]2c3cc(C(=O)N4CCCC4)n(CCN4CNCC4=O)c3C[C@H]2CN1C(=O)c1ccccc1 gave a composite z-score of -0.127. CCCNC(=O)[C@@H]1c2ccccc2C(=O)N(C2CCCCC2)[C@H]1c1ccc(CO)cc1 gave a composite z-score of 0.749. CC(C)C[C@@H]1NC(=O)[C@H]2C[C@@H](C(=O)NCCCCCC[N+](C)(C)C)[C@@H](c3ccc(O)cc3)N2C1=O gave a composite z-score of 0.608. For O=C(NCc1ccccc1)[C@@]1(Cc2ccccc2)COC(c2ccc(OCCCO)cc2)=N1, the composite z-score was 0.75. For C=CCN1C(=O)[C@@]2(Cc3ccccc3)N=C(c3ccc(OCCCO)cc3)O[C@H]2c2ccccc21, the composite z-score was 0.79. For COCCCNC(=O)[C@@H]1c2ccccc2C(=O)N(CC23CC4CC(CC(C4)C2)C3)[C@H]1c1ccc(CO)cc1, the composite z-score was -0.518. [N-]=[N+]=NCc1ccccc1[C@H]1OC(c2ccc(OCCCO)cc2)=N[C@@]1(Cc1ccccc1N=[N+]=[N-])C(=O)NCc1ccccc1 was tested, and the composite z-score was 0.649. O=C1C2C=CC(C(O)c3ccccc3)N(n3cnnc3)C2C(=O)N1Cc1ccccc1 (stereo unspecified) gave a composite z-score of -0.179. With CCCC[C@@H]1C[C@H]1[C@@H](NC(=O)c1ccccc1)c1ccccc1C(F)(F)F the composite z-score was 0.193. COc1ccc(CCN2C(=O)[C@@]3(c4ccc([N+](=O)[O-])cc4)CC(=O)N(CC45CC6CC(CC(C6)C4)C5)[C@@H]3c3ccc(CO)cc32)cc1 gave a composite z-score of 0.93. O=C1O[C@@H](c2ccccc2)[C@@H](c2ccccc2)N2[C@@H](c3ccc(OCCO)cc3)[C@]3(C(=O)Nc4ccc(C#CCCO)cc43)[C@@H](C(=O)N3CCN(c4ncccn4)CC3)[C@H]12 was tested, and the composite z-score was 0.721. In the case of Cc1ccc(S[C@]2(C(=O)NC(C)C)CC(=O)N(C3Cc4ccccc4C3)[C@@H]2c2ccc(CO)cc2)cc1, the composite z-score is reported as 0.882. Work on O=C1O[C@H](c2ccccc2)[C@H](c2ccccc2)N2[C@H]1[C@@H](C(=O)Nc1nc3ccccc3s1)[C@]1(C(=O)Nc3ccc(C#CC4=CCCCC4)cc31)[C@H]2c1ccccc1OCCO yielded a composite z-score of 0.0555. In the case of C=CC[C@]1(C(=O)O)N=C(c2ccc(OCCCO)cc2)O[C@H]1c1ccccc1N=[N+]=[N-], the composite z-score is reported as -0.519. With CCOC(=O)C1=C[C@@H](c2ccccc2)N(S(=O)(=O)c2ccc(C)cc2)[C@H]1c1ccc(F)cc1 the composite z-score was 0.382. With C=CCC(OC(C)=O)[C@@H]1[C@@H](N(Cc2cccc3ccccc23)C(=O)c2ccc(C)cc2)c2cc(OCCCO)ccc2N1C(=O)c1ccc(-c2ccccc2)cc1 (stereo partly specified) the composite z-score was 0.481. Molecule COc1ccc(-c2cc3c(c(-c4ccccc4)n2)[Si](C(C)C)(C(C)C)O[C@H]3c2ccccc2)cn1 has a composite z-score of 0.559. Cc1ccc(S[C@]2(C(=O)O)CC(=O)N(Cc3cc(C(F)(F)F)cc(C(F)(F)F)c3)[C@@H]2c2ccc(CO)cc2I)cc1 was tested, and the composite z-score was 0.761. O=C1O[C@H](c2ccccc2)[C@H](c2ccccc2)N2[C@H]1[C@@H](C(=O)Nc1nc3ccccc3s1)[C@]1(C(=O)Nc3ccc(C#CC4(O)CCCCCC4)cc31)[C@H]2c1ccc(O)cc1 was tested, and the composite z-score was 0.844. With O=C1C2C=CC(C(O)C#Cc3ccccc3)N(Nc3ccccc3)C2C(=O)N1c1ccccc1 (stereo unspecified) the composite z-score was 0.176. For CN1C(=O)C2C=CC(C(O)C3CC=CCC3)N(Nc3ccccc3)C2C1=O (stereo unspecified), the composite z-score was 0.795. COCCCNC(=O)[C@@]1(c2ccc([N+](=O)[O-])cc2)CC(=O)N(C2CCCCC2)[C@@H]1c1ccc(CO)cc1 gave a composite z-score of -0.0219. With Cc1ccccc1C(O)C1C=CC2C(=O)N(c3ccccc3)C(=O)C2N1Nc1ccc(C#N)cc1 (stereo unspecified) the composite z-score was 0.761. In the case of CCOC(=O)C[C@H]1[C@H](OC(=O)Cc2ccc3c(c2)OCO3)[C@@H](NC(=O)c2ccc3ccccc3c2)c2cc(OCCCO)ccc2N1C(=O)Cc1ccc(OC)cc1, the composite z-score is reported as 0.737. With COC(=O)[C@@]1(Cc2ccccc2CN=[N+]=[N-])N=C(c2ccc(OCCCO)cc2)O[C@H]1c1ccccc1N=[N+]=[N-] the composite z-score was 0.653. For O=C/C=C/c1ccc(/C=C/c2ccccc2)cc1, the composite z-score was -0.443. CC(C)NC(=O)[C@@]1(Cc2ccccc2I)c2ccccc2C(=O)N(C2CCCCC2)[C@H]1c1ccc(CO)cc1 gave a composite z-score of 0.84. In the case of C=CCC(OC(C)=O)[C@@H]1[C@@H](N(Cc2cccc3ccccc23)C(=O)Cc2ccc(F)cc2)c2cc(OCCCO)ccc2N1C(=O)Cc1ccc2ccccc2c1 (stereo partly specified), the composite z-score is reported as 0.57. Work on CCCC=C(CCC)[C@@H](NC(=O)c1ccc(C(F)(F)F)cc1)c1ccccc1 yielded a composite z-score of 0.144.
